Source: PubChem
Compounds with a hit are over-represented: about 3.5% of the library has one in this group of screens.
BoNT-F LC inh: BoNT F light chain protease inhibition | Multiplex microsphere protease cleavage assay, flow cytometry | inhibition, % at 10 µM | hit rate 0.22% among 360,000 | AID 588497; in the data active means inhibition above about 35%, passing the limit was not always enough; inconclusive means no clear call, values can overlap the other calls; further: plate controls were buffer without enzyme for full effect and enzyme alone for no effect
Anthrax LF prot: inhibitors of Bacillus anthracis lethal factor protease; P15917; multiplex microsphere protease cleavage assay, LF; inhibition, % at 10 µM; hit rate 0.12% among 360,000; further: plate controls were buffer without enzyme for full effect and enzyme alone for no effect
BoNT-A LC inh2: blocks Botulinum neurotoxin A light chain protease. multiplex microsphere protease substrate cleavage, flow cytometry. inhibition, % at 10 µM. hit rate 0.17% among 360,000. AID 588499; further: plate controls were buffer without enzyme for full effect and enzyme alone for no effect
Bead autofluor: compound fluorescence in toxin protease inhibitor counterscreen; hit rate 3.1% among 360,000; compound autofluorescence counterscreen, microsphere flow cytometry; active compounds read high; fluorescence intensity (test concentration not listed); AID 624483; in the data active means fluorescence intensity above about 16000; inconclusive means no clear call, values can overlap the other calls
* hit, by the source's call; ? = inconclusive. Unless noted, no stated cut-off is given here; in the data, active means inhibition above about 30%; inconclusive means no clear call, values can overlap the other calls; inactive means below that.

SMILES	BoNT-F LC inh	Anthrax LF prot	BoNT-A LC inh2	Bead autofluor
CCCn1ncc(OC)c(Cl)c1=O	2	-11	3	21990*
Cn1c(SCc2ccccc2Cl)nnc1-c1cnccn1	3	-5	3	15326
CCCn1nnc(NCc2ccc(OCc3cccs3)c(OC)c2)n1	-2	-2	-1	17112*
COc1ccc(CCN2CCCn3c2nc2c3c(=O)n(CC(C)C)c(=O)n2C)cc1OC	7	-4	-1	4151
Cc1cc(C)cc(NC(=O)COC(=O)c2cccc(S(=O)(=O)N3CCCCC3)c2)c1	-1	-2	0	9129
CC1CCCN(c2nc3c(c(=O)n(C)c(=O)n3C)n2CCSc2nc3ccccc3s2)C1 (stereo not drawn)	1	-4	1	20318*
COC(=O)c1ccc(CS(=O)(=O)c2ccc(C)cc2)o1	-1	-4	0	3209
Cc1cc(C)c2c(=N)c3ccccc3n(CCCCCCCCn3c4ccccc4c(=N)c4c(C)cc(C)nc43)c2n1	-33	6	8	3674
CCN(CC)S(=O)(=O)c1cccc(NC(=O)CC2CCCC2)c1	7	5	-3	3152
CC(=O)N(C1=C(N2CCOCC2)C(=O)c2ccccc2C1=O)c1ccc(C(=O)O)cc1	-10	-6	0	5953
CCCn1nnnc1NCc1ccc(OC)cc1OC	6	-7	0	3552
O=[N+]([O-])c1cccnc1N1CCCCC1	0	-1	1	22095*
COc1ccc(/C=C\C(=O)NCc2ccc3c(c2)cc(C)n3C)cc1OC	-98	-63	62*	2367
O=C(CCc1nc(-c2ccccc2)no1)NC1CCCCC1	4	-5	4	21669*
CCCn1c(SCc2nc(-c3cccs3)no2)nnc1-c1ccncc1	-5	0	-3	21415*
CCC1CCc2c(sc(N)c2C(N)=O)C1 (stereo not drawn)	-2	3	0	9918
O=C(c1ccc(Cl)cc1)c1oc2ccccc2c1CS(=O)c1ccccc1 (stereo not drawn)	-8	-2	-2	20280*
COc1cc(CCC(=O)NCCc2ccc(F)cc2)cc(OC)c1OC	2	1	-4	4785
CN(CCOc1ccccc1)C(=O)CCc1c[nH]c2ccccc12	14	-16	-3	3555
Cc1nn(C)cc1CNC(=O)c1cccc(Br)c1	12	0	1	3431
Cc1ccc(C)c(S(=O)(=O)N2CCN(C(=O)CCNS(=O)(=O)c3ccccc3)CC2)c1	5	0	1	5532
CC1(C)CC(=O)C=C(c2ccc(-c3cccc4c3sc3ccccc34)cc2)C1=O	2	14	8	3294
COC(=O)C1=C(C)N=C2SCCC(=O)N2C1c1ccc(C(=O)OC)cc1 (stereo not drawn)	-7	-1	-3	24822*
O=C(O)Cn1nnnc1-c1ccc(F)cc1	4	-2	3	21941*
CSc1ccc(-c2cc3c(c4c2ccn4C)C2CCC3C2)cc1 (stereo not drawn)	-17	1	1	6020
SMILES	BoNT-F LC inh	Anthrax LF prot	BoNT-A LC inh2	Bead autofluor
CC(=O)Nc1ccc(S(=O)(=O)NCCSCc2c(Cl)cccc2Cl)cc1	-7	-2	-4	21984*
Cc1ccc(C(=O)C2C(=O)C3CCC2C3)cc1 (stereo not drawn)	-1	0	0	3536
O=C(COc1ccccc1CNCc1ccccc1)Nc1ccccc1	-12	-6	?	24425*
CCC1CCCCN1C/C=C/c1ccccc1[N+](=O)[O-] (stereo not drawn)	8	2	7	20733*
COc1ccc(C(=O)NCc2ccc(N3CCN(C(=O)OC(C)(C)C)CC3)cc2)cc1	-5	-2	-2	22812*
CC(C)(C)SCCNS(=O)(=O)c1ccc2ccccc2c1	-5	-4	-2	23401*
CCC1=NN2C(=N)/C(=C\c3ccc(OCCOc4ccc(NC(C)=O)cc4)cc3)C(=O)N=C2S1	16	51*	3	3515
Cc1ccc(-n2nc(C(=O)O)cc2-c2ccccc2)cc1	-7	-2	-4	22097*
CCOc1ccccc1C(=O)Nn1c(C2CCC2)nc2ccccc2c1=O	3	-2	1	11628
O=C(NCCCN1CCC(Cc2ccccc2)CC1)C1CC(=O)N(C2CCCCCC2)C1 (stereo not drawn)	-3	-3	-1	20812*
CCn1c(COc2ccc(=O)n(-c3ccccc3)n2)nnc1SCc1ccccc1	-5	-1	-2	21225*
O=C(CCc1ccccc1)NNC(=O)c1ccc(NC(=O)c2ccccc2)cc1	-24	0	-2	2080
Cc1nnc(N2CCCC(C(=O)NCc3ccc(OC(C)C)cc3)C2)c2nn(-c3ccccc3)c(C)c12 (stereo not drawn)	13	-4	-11	24028*
Cc1cc(C)nc(N2N=C(C(C)(C)C)CC2=O)n1	-2	2	?	23425*
